Assay outcomes deposited in PubChem BioAssay by National Center for Advancing Translational Sciences (NCATS).
This excerpt belongs to a sample that is enriched for hits.
KDM5B inh = KDM5B demethylase inhibition; Q9UGL1; KDM5B demethylase, FDH-coupled NADH fluorescence (FDH is formaldehyde dehydrogenase); Potency, µM (highest dose often 57.7 µM), usual class: inhibitors; 220,000 compounds, 2.6% hits; AID 1347165; active means well fitted inhibition curve with a large enough effect; further: 0% is about no effect; nearly all actives have a fitted effect of over 70% in size
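qHTS format, multiple compound concentrations. Buffer 50 mM HEPES pH 7.5/0.01% Tween-20; 200 nM KDM5BΔAP final; 10 min compound preincubation; substrate-mix levels 12.5 µM peptide, 25 µM α-KG, 0.25 mM NAD⁺; 30 min RT; ΔRFU.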
Starred values were filed as active, the others as inactive; i = inactive. Potency means the concentration at half of the fitted maximal effect.

SMILES | KDM5B inh
COc1cc(C(=O)NC2CC2)ccc1C | i
Cc1noc(C)c1-c1ccc2c(n1)CN(Cc1ccc(F)cc1)C(=O)CO2 | i
CC(NC(=O)C1CCN(C(=O)c2cccc3ccccc23)CC1)c1ccc(F)cc1F (centres undefined) | i
N#C/C(=C\c1ccc(O)c(Br)c1)c1nc2ccccc2[nH]1 | i
O=C(C1CCN(C(=O)N2CC3CC(C2)[C@H]2CCCC(=O)N2C3)CC1)N1CCCCC1 (some centres undefined) | i
O=C(NC1CC1)c1ccc2cc[nH]c2n1 | i
O=C(NCc1ccnc2[nH]ccc12)c1ccccc1 | i
CS(=O)(=O)c1ccc(CN2C[C@H](O)C[C@H]2c2nc(-c3cnccn3)no2)cc1 | 35µM*
CCc1ccccc1OCCN(C)Cc1ncc[nH]1 | 22µM*
COc1ccccc1Oc1c(C)oc2cc(OCC(=O)Nc3cccc(NC(C)=O)c3)ccc2c1=O | i
COc1cccc(N2C(=O)c3cc4oc(C)cc4n3CC2(C)C(=O)NC2CCCCCC2)c1 (centres undefined) | i
c1ccc(-c2nnc([C@H]3CCN(Cc4ccc5c(c4)OCO5)C3)o2)cc1 | i
COc1ccc(OCC2(C)COc3ccc(C(=O)Nc4ccn(C)n4)cc3N2)cc1 (centres undefined) | 32µM*
Cc1cc(C)c(CC(=O)O)c(C)c1 | i
O=C(c1cccnc1)N1C[C@@H]2OCC(=O)N(CC3CCCCC3)[C@@H]2C1 | i
CC1(C(=O)Nc2ccncc2)CCCc2cnc(Nc3ccccc3)nc21 (centres undefined) | i
O=CC1=C(c2ccccc2)SC(c2ccccc2)C(Cc2ccccc2)=C1 (centres undefined) | i
COc1ccc(NC(=O)c2cc3n(n2)CC(c2ccc4c(c2)OCO4)OC3)cc1Cl (centres undefined) | 25µM*
O=C(N[C@H]1CO[C@H]2[C@@H]1OC[C@@H]2Nc1nccc(-c2ccc(-c3ccccc3)cc2)n1)C1CC1 | i
COc1cccc(C2CNC(=O)c3nc(Cn4nc(C)c(C)c4C)[nH]c3C2)c1 (centres undefined) | i
O=C(NC1CCN(Cc2ccccc2)CC1)c1cc2n(n1)CC(c1ccc(Cl)cc1)OC2 (centres undefined) | i
CC(CNC(=O)CCc1ccccc1)NC(=O)CCc1ccccc1 (centres undefined) | i
Cc1ccc(CSCCNC(=O)NNC(=O)c2ccc(C)cc2)cc1 | i
CCCN1CCN(c2nc3c(c(=O)[nH]c(=O)n3C)n2Cc2ccccc2)CC1 | i
COc1ccc(C(=O)N2CC[C@H](CO)[C@H](NC(=O)C3CC3)C2)c(OC)n1 | i
SMILES | KDM5B inh
c1ccc(OCc2nn3c(CN4CCOCC4)nnc3s2)cc1 | i
COC(=O)c1ccc(NC(=O)Cn2nc(-n3nc(C)cc3C)ccc2=O)cc1 | i
Cc1c(Cc2ccccc2)c(=O)oc2cc(OCC(=O)NCCCO)ccc12 | i
Cc1ccc(CNC(=O)C(C)N2CCN(c3ccc([N+](=O)[O-])c4cnccc34)CC2)cc1 (centres undefined) | i
O=C(O)C(c1c[nH]c2cc(OCc3ccccc3)ccc12)N1CCN(c2cccc(Cl)c2)CC1 (centres undefined) | i
CC(C)CNC(=O)C(C)(C)Oc1nn(CC2CC2)c2ccc(CN3CCCC3)cc12 | 40µM*
O=S(=O)(NCCO)c1ccc(Oc2ccc(S(=O)(=O)NCCO)cc2)cc1 | i
Cc1ccc(-c2nc3ccccc3c(C(=O)O)c2C)cc1 | i
Cc1ccc(-c2ccc3nnc(SCC(=O)NCC4CCCO4)n3n2)cc1 (centres undefined) | i
COc1ccccc1N1CCCc2ncc(C(=O)NCc3cccc(Cl)c3)cc21 | 32µM*
CCOCCCn1c(=N)c(C(=O)NC2CCCC2)cc2c(=O)n3cccc(C)c3nc21 | i
COc1ccc(S(=O)(=O)Nc2nc3ccccc3nc2Nc2ccc(OC)cc2OC)cc1 | i
Cc1ccc2c(COC(=O)C3CCC(C(C)(C)C)CC3)cc(=O)oc2c1C (centres undefined) | i
O=C1CC(c2ccccc2)N(S(=O)(=O)c2ccc3c(c2)OCCO3)CCCCCN1 (centres undefined) | i
Cc1ccc2nc(-c3ccccc3Cl)cc(C(=O)NC3CC3)c2c1 | i
O=C(c1cn[nH]c1)N1CC2(CN(Cc3cccc(OC(F)(F)F)c3)CC2COc2ccccc2)C1 (centres undefined) | i
COc1ccccc1-c1ccc2ncc(Nc3ccc(CN4CCN(C)CC4)cc3)n2n1 | i
CCN(Cc1nccn1C)C(=O)c1cc(-c2cnc(N)nc2)nc2c(C)cccc12 | 28µM*
Cc1ccc(Oc2ccccc2NC(=O)Cn2nc(C(N)=O)c3ccccc3c2=O)cc1 | i
CCN1C(=O)CCc2cc(NC(=O)c3ccc(OC(F)(F)F)cc3)ccc21 | i
O=C(NC1CCCCCC1)C1CC(c2cccc(F)c2)=NO1 (centres undefined) | i
CC(C)Oc1cccc(-c2n[nH]c3c2CC(=O)N(c2ccccc2)C3)c1 | i
CN1CCN(c2ccc3ncc(Nc4ccc(Cl)c(C(F)(F)F)c4)n3n2)CC1 | 32µM*
Fc1cccc(NC(=S)NCCCCc2ccccc2)c1 | i
O=C(c1ccccc1)N1CCCC(c2nc(C3CCOCC3)no2)C1 (centres undefined) | i
SMILES | KDM5B inh
O=C(Nc1cccc2ccccc12)O[C@@H]1CO[C@H]2[C@@H]1OC[C@@H]2NC(=O)C1CCC1 | i
C[N+](C)(C)CCCC#CC#CCCC[N+](C)(C)C | i
CCOC(=O)c1[nH]ncc1CN1CCOC(Cc2ccc(OC)cc2)C1 (centres undefined) | i
CCOC(=O)c1nc2ccccc2nc1NCc1cccc(OC)c1 | i
O=C(CCc1ccccc1)NCc1nnc2ccc(-c3ccccc3)nn12 | 28µM*
Cc1cc(C(=O)OCC(=O)Nc2ccccc2F)c2ccccc2n1 | i
O=C(CNC(=O)c1ccc(F)cc1)OCc1cc(=O)n2ccsc2n1 | i
Cn1c(-c2ccc(Cl)cc2Cl)cc2ccccc21 | i
COc1ccc(CNC(=O)Cc2c(C)c3c(OC(C)=O)cc(OC(C)=O)cc3oc2=O)cc1 | i
CC(C)CCNC(=O)C1(C)Cn2nc(C(=O)NCCN3CCCCCC3)cc2C(=O)N1C (centres undefined) | i
COCCNc1cc(-c2ccc(F)cc2)nc2c(C)noc12 | i
O=C(NCC(F)(F)F)C1CCCN(c2nc3ncccc3o2)C1 (centres undefined) | 22µM*
CCCc1noc(-c2cccn3c(CNC(=O)c4cccc5[nH]ccc45)nnc23)n1 | i
Cc1ccc2c(C(=O)NCCN3CCCCC3)cc(NC(=O)C(C)C)cc2n1 | 22µM*
COc1ccc(C(=O)N2CCC(C(=O)N(C)Cc3ccc(C)cc3)CC2)c2ccccc12 | i
CCc1ccc(C(=O)N2CCn3nc(C(O)c4ccccc4)cc3C2)s1 (centres undefined) | i
O=c1[nH]nc(SCc2nc(-c3ccccc3Cl)no2)n2nc(-c3ccco3)cc12 | i
N#CCCN(C(=O)CSc1nc(CN2CCOCC2)nc2ccccc12)c1ccc(F)cc1 | i
Cc1nc2ncccn2c1C(=O)N1CCC(c2[nH]ncc2-c2ccccc2)CC1 | 28µM*
CNC(=O)c1ccc(C)c(NC(=O)c2ccc3c(c2)CCCC3)c1 | i
O=C(Cc1ccccc1)N1CCC2(CC1)CN(c1ncccn1)CC2CO (centres undefined) | 22µM*
O=C(NC1CC(c2nnc(CO)n2C2CC2)C1)c1nc2ccccc2[nH]1 (centres undefined) | 32µM*
Cc1cc(CN2C[C@@H](CO)[C@H](c3ccccn3)C2)n(C)n1 | i
CCN(CC)C(CNS(=O)(=O)c1ccc(C)cc1)c1ccsc1 (centres undefined) | i
O=C(CN1CC(=O)NC1=O)NCc1ccc2[nH]c3c(c2c1)CCCCCC3 | 22µM*
Cc1ncsc1CCCNc1nc(-c2ccccn2)nc2c1CCNCC2 | i
